PubChem BioAssay (EPA / NIEHS)
Records with an inconclusive call do not appear. The source made the active and inactive calls. Rule for the calls, unless noted: active = hit-call score of the fitted dose curve at least 0.9, where 1 is the maximum; inconclusive = response in the unintended direction; inactive = score below 0.9.

Columns and labels:
[1] = Tanguay_ZF_120hpf_BRAI_legacy: (Legacy) Oregon State University Tanguay Lab 120 Hour Post-fertilization zebrafish Assay for Brain Malformation (AID 2283641)
Method in brief: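 Brain malformation in Tropical 5D zebrafish was recorded as a binary endpoint after static compound exposure from early development to 120 hpf at 28C. Activity was analysed against DMSO as negative control.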

[2] = Tanguay_ZF_120hpf_PFIN_legacy: (Legacy) Oregon State University Tanguay Lab 120 Hour Post-fertilization zebrafish Assay for Pectoral Fin Malformation (AID 2283648);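 note: each larva judged yes or no for fin defect by brightfield with dead larvae skipped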
Method in brief: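 5D WT zebrafish; pronase dechorionation 4 hpf; 1 embryo/well at 6 hpf; static exposure to 120 hpf, 28C, sealed, foil-covered; final DMSO 0.64% v/v; 5 uM trimethyltin chloride positive control; fin defect scored yes/no.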

[3] = Tanguay_ZF_120hpf_CFIN_legacy: (Legacy) Oregon State University Tanguay Lab 120 Hour Post-fertilization zebrafish Assay for Caudal Fin Malformation (AID 2283649)
Method in brief: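 Embryos were collected from Tropical 5D wild-type adults and dechorionated at 4 hpf. At 6 hpf each was exposed, one per well, at 0.64% DMSO and 28C. At 120 hpf fin morphology was scored; dead embryos were excluded.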

[4] = Tanguay_ZF_120hpf_PIG_legacy: (Legacy) Oregon State University Tanguay Lab 120 Hour Post-fertilization zebrafish Assay for Pigmentation Malformation (AID 2283650)
Method in brief: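 Pronase dechorionation at 4 hpf; embryos plated at 6 hpf, one per well; static exposure, sealed and foil-covered, 28C, to 120 hpf; pigmentation read by brightfield, binary; DMSO 0.64% baseline, 5uM trimethyltin chloride positive control.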

[5] = Tanguay_ZF_120hpf_CIRC_legacy: (Legacy) Oregon State University Tanguay Lab 120 Hour Post-fertilization zebrafish Assay for Circulatory Malformation (AID 2283651)
Method in brief: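 Read-out: presence or absence of circulatory malformation at 120 hpf, scored by brightfield microscopy, fitted in the gain-of-signal direction against DMSO baseline. Wild-type 5D larvae were exposed from 6 hpf after enzymatic chorion removal.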

[6] = Tanguay_ZF_120hpf_SWIM_legacy: (Legacy) Oregon State University Tanguay Lab 120 Hour Post-fertilization zebrafish Assay for Swim Bladder Malformation (AID 2283654);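 note: swim bladder malformation in each larva scored yes or no under brightfield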
Method in brief: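 Embryos lacking chorions were exposed individually and statically to test chemical from 6 to 120 hpf at 28C, with 0.64% DMSO as vehicle. At 120 hpf, swim bladder malformation was recorded as present or absent by brightfield microscopy.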

[7] = Tanguay_ZF_120hpf_SOMI_legacy: (Legacy) Oregon State University Tanguay Lab 120 Hour Post-fertilization zebrafish Assay for Somite Malformation (AID 2283647)
Method in brief: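 5D WT zebrafish; chorion removed 4 hpf; 1 embryo/well from 6 hpf; static exposure to 120 hpf, 28C, 0.64% DMSO final. Endpoint: somite malformation, binary, brightfield. Mortality excluded.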

[8] = Tanguay_ZF_120hpf_PE_legacy: (Legacy) Oregon State University Tanguay Lab 120 Hour Post-fertilization zebrafish Assay for Pericardial Edema (AID 2283640);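 for AC50: potency for increased incidence of pericardial edema versus DMSO baseline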
Method in brief: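 Read-out is the presence or absence of pericardial edema at 120 hpf under brightfield, with gain of signal fitted against DMSO controls. Larvae (5D wild-type) were statically exposed at 28C with 0.64% final DMSO.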

[9] = read-out: solute carrier (SLC22A6), SLC22A6 (gene 9356); experiment: LTEA_HepaRG_SLC22A6: Life Technologies and Expression Analysis (LTEA) Assay for solute carrier (SLC22A6) using HepaRG (AID 2283653; active = hit-call score of the fitted dose curve at least 0.9, where 1 is the maximum; inactive = score below 0.9); settings: mRNA level, 48 h; actives raise or lower the signal
Method in brief: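 This endpoint tracks SLC22A6 mRNA induction or suppression in human HepaRG cultures after 48 h dosing, concentrations reaching 100 uM. Values derive from bidirectional fitting against DMSO controls.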

[10] = read-out: kallikrein-3 (KLK3), KLK3 (gene 354); experiment: LTEA_HepaRG_KLK3: Life Technologies and Expression Analysis (LTEA) Assay for kallikrein-3 (KLK3) using HepaRG (AID 2283652; active = hit-call score of the fitted dose curve at least 0.9, where 1 is the maximum; inactive = score below 0.9); settings: mRNA level, 48 h; actives raise or lower the signal
Protocol: LTEA_HepaRG is a cell based, multiplexed-readout assay that uses HepaRG, a human liver cell line, with measurements taken at 48 hours after chemical dosing on a 96-well plate.LTEA_HepaRG_KLK3 is one of 102 assay component(s) measured in the LTEA HepaRG cell culture assay. It is a marker of Cellular remodeling.Data from the assay component LTEA_HepaRG_KLK3 was analyzed into 1 endpoint. This assay endpoint, LTEA_HepaRG_KLK3, was analyzed with bidirectional fitting relative to DMSO as the negative control and baseline of activity. Using a type of inducible reporter, measures of mRNA induction for gain or loss-of-signal activity can be used to understand regulation of transcription factor activity. To generalize the intended target to other relatable targets, this assay endpoint is annotated to the protease intended target family, where the subfamily is Cellular remodeling.
A total of 1060 chemcials from the ToxCast library were tested in eight-point concentration-response experiments. Cell culture and cytotoxicity assays were conducted at Thermo Fisher Scientific's Custom Services facility (Madison, WI). A single lot of human HepaRG cells (Thermo Fisher Scientific, Frederick, MD) was used for the cell culture experiments. 96-well format collagen type I coated plates of human HepaRG cells were prepared using established methods. Briefly, cryopreserved HepaRG cells were thawed, plated at a density of approximately 100,000 cells/well in HepaRG Thaw, Plate, and General Purpose media (HPRG770, Thermo Fisher Scientific), and incubated for 48 hours. 0.5% DMSO was selected as vehicle control to balance the requisite need of DMSO in HepaRG cultures to maintain differentiation (for example, baseline metabolism, proportions of hepatocytes vs. cholangiocytes), while enabling further hepatic receptor pathway activation (for example, PXR and CAR) in response to chemical exposure. 48 hours after plating, the culture medium was replaced with HepaRG Serum-Free Incudtion Media. Cells were exposed to each test chemical in duplicate and maintained in CO2 incubators for another 48 hours. Chemical plates were thawed to room temperature and 200x concentrations of treatment groups were prepared. 8-point conentration-reponse curves were made with the highest exposure at 100 uM, followed by half-log dilutions, all in 0.5% DMSO. Each test plate contained variouse controls, induction positive controls (1mM phenobarbital), cytotoxicity positive controls ([…] aflatoxin B1), vehicle controls (0.5% DMSO), and total lysis controls (0.5% DMSO). Cell morphology images were taken using an Essen IncuCyte FLR automated microscope, with six 96-well plates imaged in about 24 minutes. Images were captured and exported and JPEG files. Spent culture media was transfered to black-well plates for the LDH assay, and remaining media was sorted at -80 C for later use. Cells were treated with RLT buffer and frozen until shipped for gene expression analysis. Total RNA was isolated from the cell suspension in 75 uL of Buffer RLT (Qiagen, Germantown, MD 20874) by Quintiles/Expression Analysis (Durham, NC) using a custom isolation procedure. Total RNA from each plate well was transferred to a preamplification plate. Fluidigm's 96.96 Dynamic ArrayTM (Fluidigm, Amsterdam, the Netherlands) technology was used for gene expression analyses by quantitative reverse transcription polymerase chain reaction (qRT-PCR, performed by Quintiles/Expression Analysis, Durham, NC)89. […]

Structure (SMILES) | outcome [1] | outcome [2] | outcome [3] | outcome [4] | outcome [5] | outcome [6] | outcome [7] | outcome [8] | AC50 [8] | outcome [9] | AC50 [6] | outcome [10]
CN[C@H]1CC[C@@H](c2ccc(Cl)c(Cl)c2)c2ccc(S(N)(=O)=O)cc21 | inactive | inactive | inactive | inactive | inactive | inactive |  |  |  |  |  | 
CCCCCCCCCCCCCO | inactive | inactive | inactive | inactive | inactive |  | inactive |  |  |  |  | 
CCCCCCCCCCCCCCCCCC(=O)O | inactive | inactive | inactive | inactive |  | inactive |  | inactive |  |  |  | 
Cc1c(C(=O)O)c(O)cc2c1C(=O)c1c(O)c([C@@H]3O[C@H](CO)[C@@H](O)[C@H](O)[C@H]3O)c(O)c(O)c1C2=O |  | inactive | inactive | inactive |  | inactive | inactive | inactive |  |  |  | 
CCCCCCCCCCCCCCCC |  | inactive | inactive | inactive | inactive | inactive | inactive | inactive |  |  |  | 
NCC1(Cc2noc(=O)[nH]2)CCCCC1 |  | inactive | inactive | inactive | inactive | inactive |  | inactive |  |  |  | 
Nc1ccc2c(c1)C(=O)c1ccccc1C2=O | inactive | inactive | inactive | inactive | inactive | inactive | inactive |  |  |  |  | 
Nc1ccccc1N |  | inactive | inactive | inactive | inactive |  | inactive |  | 10.5 µM (active) |  |  | 
CCCCCCCCCCCC(=O)OC |  | inactive | inactive | inactive | inactive | inactive | inactive | inactive |  |  |  | 
Oc1ccc2ccccc2c1N=Nc1ccccc1 |  | inactive | inactive | inactive | inactive |  | inactive |  | 35.2 µM (active) | inactive | 51.7 µM (active) | 
NS(=O)(=O)c1cc2c(cc1Cl)NCNS2(=O)=O | inactive | inactive | inactive | inactive | inactive | inactive | inactive |  |  |  |  | 
Cc1cccc(C)c1O | inactive | inactive |  | inactive | inactive | inactive |  | inactive |  |  |  | 
CC1(C)NC(=O)NC1=O |  | inactive | inactive |  |  | inactive |  | inactive |  |  |  | 
Cc1ccc(C(C)C)c(O)c1 |  | inactive | inactive | inactive | inactive |  |  | inactive |  |  |  | 
Cc1ccc(Cl)cc1 | inactive | inactive | inactive |  |  | inactive |  | inactive |  | inactive |  | inactive
C[C@]12C=CC(=O)C=C1CC[C@@H]1[C@@H]2C(=O)C[C@@]2(C)[C@H]1CC[C@]2(O)C(=O)CO | inactive | inactive | inactive |  | inactive | inactive | inactive |  |  |  |  | 
NC(=O)Cn1c(=O)cc(CCN2CCN(c3nccc4sccc34)CC2)c2ccc(F)cc21 |  | inactive | inactive |  | inactive | inactive |  | inactive |  |  |  | 
CC(CO)OC(C)CO (stereo not drawn) (tested in a mixture with another compound) |  | inactive | inactive | inactive |  | inactive |  | inactive |  |  |  | 
c1cc(-c2ccncc2)ccn1 | inactive | inactive |  | inactive | inactive | inactive |  | inactive |  |  |  | 
Cc1ccc(C)c(O)c1C |  | inactive | inactive | inactive | inactive | inactive | inactive | inactive |  |  |  | 
Nc1ccc(S(=O)(=O)c2ccc(N)cc2)cc1 |  | inactive | inactive | inactive | inactive | inactive | inactive |  |  |  |  | 
CNC(=O)[C@H]1O[C@@H](n2cnc3c(NCc4cc(Cl)ccc4OCc4cc(C)no4)ncnc32)[C@H](O)[C@@H]1N |  |  | inactive | inactive | inactive |  | inactive | inactive |  |  |  | 
CC1=C(/C=C/C(C)=C/C=C/C(C)=C/CO)C(C)(C)CCC1 |  | inactive | inactive | inactive | inactive | inactive | inactive | inactive |  |  |  | 
CNCc1cc(F)ccc1Oc1ccc(Cl)c(Cl)c1 | inactive | inactive | inactive | inactive |  | inactive |  |  |  |  |  | 
Cc1ccc(N(C)C)cc1 |  | inactive |  | inactive | inactive | inactive | inactive |  |  |  |  | 
COc1ccc(C)cc1N | inactive | inactive | inactive | inactive | inactive | inactive | inactive |  |  |  |  | 
